Source: PubChem BioAssay (National Center for Advancing Translational Sciences (NCATS))
Rows were chosen to be rich in hits. Some 2.4% of all compounds tested hit in one or more screens of this group.
D2 antagonist: D2 dopamine receptor (human) antagonism; HEK293 TREx D2 cells, calcium flux, dopamine EC80; P14416; inhibition, % at 10 µM; 340,000 tested, 2% active; in the data active = inhibition above about 30%; inactive = below that, where a call was filed; note: 0% is about no effect
Target sequence (P14416 whole entry, looked up): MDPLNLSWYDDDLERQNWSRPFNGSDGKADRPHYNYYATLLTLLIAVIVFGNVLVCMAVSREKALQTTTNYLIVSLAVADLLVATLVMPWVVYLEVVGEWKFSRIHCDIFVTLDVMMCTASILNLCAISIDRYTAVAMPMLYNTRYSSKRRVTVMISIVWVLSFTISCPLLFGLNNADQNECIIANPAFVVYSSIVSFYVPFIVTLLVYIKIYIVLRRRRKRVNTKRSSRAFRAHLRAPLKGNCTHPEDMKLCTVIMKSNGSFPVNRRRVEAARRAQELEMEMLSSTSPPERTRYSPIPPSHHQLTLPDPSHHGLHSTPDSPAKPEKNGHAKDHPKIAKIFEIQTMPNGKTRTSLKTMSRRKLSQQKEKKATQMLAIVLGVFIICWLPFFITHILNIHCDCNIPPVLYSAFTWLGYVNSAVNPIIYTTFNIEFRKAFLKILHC
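Tetracycline-induced HEK293 T-REx cells expressing D2 force-coupled to calcium signalling were dye-loaded, exposed to compound for 180 s, then challenged with an EC80 of dopamine; calcium flux was followed kinetically for a further 180 s.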
D2 ag-1: activates the human D2 dopamine receptor | P14416 | DiscoveRx PathHunter D2 beta-arrestin, luminescence, 90 min; 100% = 57 uM dopamine signal | activation, % (test concentration not listed) | 360,000 tested, 0.084% active; in the data active = activation above about 40%; inconclusive = between about 15% and that limit
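DiscoveRx PathHunter D2 beta-arrestin cells (2,100/well) attached overnight, then compound-stimulated 90 min at 37 C in HBSS/10 mM HEPES/0.1% Tween-20 buffer; beta-galactosidase complementation read by luminescence after 1 h at ambient temperature. Dopamine 57 uM final (EC100) as control.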
D2 PAM-1: human D2 receptor positive allosteric modulation. potentiation, % (concentration not given with the values). DiscoveRx D2 beta-arrestin cells, luminescence, 90 min; 100% = 57 uM dopamine signal. 360,000 tested, 0.23% active. P14416; in the data active = potentiation above about 50%; inconclusive = mostly about 30% to 49%
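PathHunter D2 cells, attached overnight at 37 deg C, received compound in DMSO plus dopamine at EC20 (50 nM final) for 90 min at 37 deg C. Beta-arrestin recruitment was read as luminescence after 1 h with detection reagent at ambient temperature.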
D2 ag-2: D2 dopamine receptor (human) agonism | P14416 | HEK293 T-REx D2 cells, calcium flux agonist mode | 340,000 tested, 0.53% active | activation, % at 2 µM;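 active = activation over 3 SD above normal in the single-dose calcium agonist read, cut at about 30% in these data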; note: 0% is about no effect
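In this primary screen, compounds producing a positive calcium signal within 180 s of addition to tetracycline-induced, force-coupled HEK293 Trex D2 cells are flagged; cells are dye-loaded with a no-wash calcium kit beforehand.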
D2 PAM-2: positive allosteric modulators of human D2 dopamine receptor | P14416 | HEK293 T-REx D2, calcium flux, EC20 dopamine potentiation | potentiation, % at 10 µM | 340,000 tested, 0.34% active | AID 485347;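 active = potentiation over 3 SD above the plate norm, cut at about 30% in these data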; note: 0% is about no effect
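Cells plated with tetracycline inducer and held overnight at 30 C; calcium dye loaded 30–90 min at room temperature; baseline taken, compound added and read 180 s; EC20 dopamine then added and read 180 s.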
Starred values were filed as active, the others as inactive; ? = inconclusive; nt = no result shown.

SMILES	D2 antagonist	D2 ag-1	D2 PAM-1	D2 ag-2	D2 PAM-2
O=C(NCC(=O)N1CCN(Cc2ccccc2)CC1)c1cccs1	nt	7	-1	nt	nt
COc1cc(OC)c(NC(=O)Cn2cnc3nc4c(cc3c2=O)CCCC4)cc1Cl	nt	nt	nt	1	11
CC(=O)Nc1ccc(-c2csc(NC(=O)CC(NC(C)=O)c3ccccc3)n2)cc1 (stereo not drawn)	4	0	2	0	36*
c1ccc2sc(-c3ccc4c(c3)OCO4)nc2c1	11	0	-12	0	31*
CC(=O)c1ccccc1OCCCOc1cccc2cccnc12	nt	4	77*	nt	nt
Cc1cccc(C)c1NC(=O)CN1C(=O)S/C(=C\c2cccn2-c2cccc(C(=O)O)c2)C1=O	0	-2	-8	0	-2
O/N=C1/CCc2nonc2/C1=N/O	39*	10	-12	0	1
COc1cccc(C(=O)Nc2ccc3nc(SCc4ccc(C)cc4)sc3c2)c1	nt	nt	nt	4	-2
CCCCCc1cc(=O)oc2c(C(CCN3CCN(c4ccccc4)CC3)c3ccc4c(c3)OCO4)c(OC)cc(OC)c12 (stereo not drawn)	50*	14	2	17	-9
COc1ccc(C(CNC(=S)NCc2ccccc2)N2CCCC2)cc1 (stereo not drawn)	41*	-5	-17	0	-18
CCOC(=O)c1cc(C(C)(C)C)nc(SC)c1C#N	-17	-6	-16	-1	7
CC(C)(C)c1nc2c(C#N)c(-c3ccc(Cl)cc3)ccn2n1	-26	?	68*	1	0
COc1cccc(Cn2c(=O)cc(C)c3c(C)nn(C)c32)c1	nt	nt	nt	0	-1
COc1ccccc1OCCCCN1CCN(C(c2ccccc2)c2ccccc2)CC1	61*	-3	-14	25	-19
CC(C)C(c1nnnn1Cc1ccc(F)cc1)N1CCN(C2CCCC2)CC1 (stereo not drawn)	56*	-4	-3	0	8
CN(C)c1ccc(S(=O)(=O)NCC(=O)NCCC2=CCCCC2)cc1[N+](=O)[O-]	31*	-4	-32	0	-9
Cc1nn(S(=O)(=O)c2ccc(C(C)(C)C)cc2)c(C)c1S(=O)(=O)N1CCC(C)CC1	nt	nt	nt	0	-10
CCCC(=O)N1CCc2cc(OC)c(OC)cc2C1COc1ccccc1OC (stereo not drawn)	nt	1	-3	-1	10
O=C(NCC1CCOCC1)c1ccc2nc(Cc3cccc(Cl)c3)oc2c1	61*	-5	-5	1	-22
COc1cc2c(cc1OC)CN(Cc1ccc(C)cc1)CC2	56*	0	-17	0	-27
O=C1CCCN1CCCN=c1c([N+](=O)[O-])nn(-c2ccc(Cl)cc2)n1O	nt	9	52*	nt	6
Cn1cc(C(=O)O)c(=O)c2cc(S(=O)(=O)N3CCOCC3)ccc21	nt	nt	nt	4	-5
Cc1cc(C)n(CCOc2nonc2N)n1	34*	0	6	1	-7
COC(=O)C(CCSC)NC(=O)c1c(C)oc2ncn(CC(C)C)c(=O)c12 (stereo not drawn)	nt	nt	nt	0	6
CCN(Cc1ccccc1)C(=O)C1CCN(S(=O)(=O)c2ccc3c(c2)CCCN3C(C)=O)CC1	nt	nt	nt	0	-4
SMILES	D2 antagonist	D2 ag-1	D2 PAM-1	D2 ag-2	D2 PAM-2
O=C(COc1ccc(Cl)cc1Cl)NC(=O)N1CCCCC1	32*	1	-15	-2	-23
CCC(COC)Oc1cc(NCc2ccccc2)c2ncn(C(C)C)c2c1 (stereo not drawn)	-5	65*	2	0	15
COc1cc(C(=O)Nc2ccc(S(=O)(=O)NC(C)C)cc2)cc(OC)c1OC	31*	2	-6	0	0
COc1ccc(Cl)cc1NC(=O)NCCN1CCCCC1	58*	-2	-9	0	-27
CC(C)(O)[C@@H]1CC(=O)[C@]2(C)[C@H](CC[C@@]3(C)[C@H](c4ccoc4)OC(=O)[C@H]4O[C@]432)[C@@]1(C)/C=C\C(=O)O	5	-1	-5	-1	-2
O=C(Nc1ccccc1)C1=C(c2ccccc2)S(=O)(=O)CCS1(=O)=O	-3	-5	-19	3	58*
Cn1c(CN2CCCCC2)nc2cc(NS(=O)(=O)c3ccc(Cl)cc3)ccc21	73*	-4	-22	1	-18
COc1cccc(C2=CC(c3ccccc3F)n3ncc(C(=O)Nc4ccc(F)cc4)c3N2)c1 (stereo not drawn)	nt	nt	nt	nt	-1
CCc1ccccc1NC(=O)NC1CC2CCC(C1)N2Cc1ccco1 (stereo not drawn)	32*	-4	-33	0	-25
Cc1nc(N2CCOCC2)[nH]c(=O)c1C(O)C(Cl)(Cl)Cl (stereo not drawn)	48*	-4	-8	1	-4
CCn1cc(C(=O)N2CCc3ccccc3C2)c(=O)c2cc(S(=O)(=O)N3CCCCC3)ccc21	-14	nt	nt	68*	-21
CSc1ccc(C#N)cc1NC(=O)c1ccccc1C	51*	3	-3	1	-17
CN(C(=O)CS(=O)(=O)Cc1ccccc1Cl)c1ccccc1	3	1	4	0	-12
N/C(=N\OC(=O)c1cc(-c2ccccc2)nc2ccccc12)c1ccccn1	24	48*	7	-2	-2
COC(=O)c1ccc(C)c(NC(=O)CCc2ccc(OC)cc2)c1	-11	0	-7	-1	-3
CN(C)CCCn1c(SCC(=O)Nc2sc3c(c2C#N)CCCC3)nnc1-c1ccncc1	39*	0	-15	0	-4
CCc1ccccc1N(C(=O)c1snc(C(N)=O)c1N)C(C(=O)NCC1CCCO1)c1ccc(C)o1 (stereo not drawn)	33*	5	-1	1	0
CCC(OC(=O)c1ccco1)C(=O)NCc1ccc(C)cc1 (stereo not drawn)	66*	-2	2	1	-25
O=C(CSc1nc2ccccc2[nH]1)Nc1c(F)c(F)c(F)c(F)c1F	-7	6	0	0	43*
CC(c1ccco1)N(C(=O)c1ccccc1F)c1ccccn1 (stereo not drawn)	-1	1	-1	0	1
COc1ccccc1/C=C1\SC(=S)N(Nc2nc(C)cc(C)n2)C1=O	-13	-2	-15	0	3
CCCNC(=O)C(Cc1ccc(Cl)cc1)NC(=O)c1ccc(-c2ccccc2)cc1 (stereo not drawn)	-2	0	1	0	-2
O=C(NCC(c1ccccc1)c1ccccc1)c1nn(-c2ccccc2Cl)nc1CO	nt	nt	nt	1	-19
O=c1c2c(nc(NCCO)n1CC1CCCCC1)-c1ccccc1CC21CCCC1	8	-4	-4	1	16
c1cc2c3c(cccc3c1)NC1(CCC3(CC1)Nc1cccc4cccc(c14)N3)N2	-8	0	71*	4	-4
CC1(Cc2ccccc2Cl)C(=O)Nc2ccc(OC(F)(F)F)cc21 (stereo not drawn)	nt	-1	-14	nt	nt
O=C(COC(=O)COc1ccccc1)Nc1ccc(Br)cc1F	nt	-3	-6	nt	nt
O=C1c2ccccc2C(=O)N1CCc1nc2ccccc2c(=O)n1Cc1ccco1	40*	-3	4	1	1
